Screens from PubChem BioAssay.
KB-3-1 cytotox – KB-3-1 parental cell cytotoxicity. KB-3-1 viability, CellTiter-Glo ATP luminescence, 72 h. Potency, µM (top dose mostly 46.1 µM), actives largely listed as cytotoxic. 1.4% of 400,000 active. AID 1347075; also: nearly all actives have a fitted effect of over 60% in size
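Parental KB-3-1 adenocarcinoma cells in phenol-red-free DMEM with 10% FBS were pin-treated with compounds at several concentrations, incubated 72 h at 37 °C, and viability read by CellTiter-Glo luminescence; concentration-effect curves were fitted after normalization.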
HT1080 IDH1KD tx – toxicity to HT-1080 IDH1 knockdown cells (counter line); HT-1080 IDH1 knockdown viability, ATP luminescence, 48 h; Potency, µM (titrated, usually from 46.1 µM), actives largely listed as cytotoxic; 2% of 360,000 active; AID 686971
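In this qHTS, HT-1080 cells depleted of IDH1 are exposed for 48 h at 37 °C to compound titrations. Toxicity is scored from CellTiter-Glo luminescence, with DMSO as full viability and medium alone as none.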
TDP1 cell CPT – growth inhibition of DT40 Tdp1-/-;hTDP1 cells with camptothecin (screen for TDP1 inhibitors) | AID 686979 | chicken DT40 Tdp1-/-;hTDP1 cells + 20 nM CPT, ATP luminescence, 48 h | 12% of 420,000 active | Potency, µM (doses to about 46.2 µM), most hits filed as inhibitors; also: nearly all actives have a fitted effect of over 55% in size
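Chicken DT40 Tdp1-/- cells stably complemented with human TDP1 were seeded at 400 cells/well in medium containing 20 nM camptothecin, exposed to pin-transferred compounds, and grown at 37 °C for at least 48 hr. Viability was read as ATP luminescence.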
KB-V1 cytotox – KB-V1 MDR subline cytotoxicity; KB-V1 MDR cells viability, CellTiter-Glo, 72 h; Potency, µM (doses to about 46.1 µM), most hits filed as cytotoxic; AID 1347076; 3.4% of 400,000 active; also: nearly all actives have a fitted effect of over 60% in size
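Cytotoxicity via CellTiter-Glo luminescence after 72 h compound exposure at 37 degrees C. Cells: drug-selected KB-V1 line, DMEM phenol-red free plus 10% FBS. Compounds tested at multiple concentrations; normalized data fitted to concentration-effect curves.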
HT1080-NT tox – kills 2HG-producing HT-1080-NT fibrosarcoma cells; HT-1080-NT fibrosarcoma viability, CellTiter-Glo ATP luminescence, 48 h; Potency, µM (top dose mostly 46.1 µM), most hits filed as cytotoxic; 1.6% of 360,000 active;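 also: NT is the 2HG producing partner of a matched IDH1 knockdown line; nearly all actives have a fitted effect of over 55% in size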
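A 48-hour cytotoxicity screen used HT-1080-NT cells plated 2 hours before compound delivery. ATP-based CellTiter-Glo luminescence measured viability, normalized to DMSO and no-cell controls.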
DT40 TDP1 no CPT – qHTS for Inhibitors of human tyrosyl-DNA phosphodiesterase 1 (TDP1): qHTS in cells in absence of CPT. Potency, µM (highest dose often 46.2 µM), hits mostly inhibitors. 15% of 420,000 active. DT40 Tdp1-/- hTDP1 cells, no CPT, ATP luminescence, 48 h. AID 686978, 2013; also: nearly all actives have a fitted effect of over 55% in size
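DT40 Tdp1-/-;hTDP1 cells, no CPT (DMSO vehicle only), 400 cells/well; compounds pin-transferred; ≥48 hr, 37 °C; CellTiter-Glo 30 min RT dark, luminescence read.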
Hits are given with their value; - = inactive; ? = inconclusive; . = no result given; [ ] = another dose, or the depositor's remark. Shown are actives, neighbours in structure and some others; about 19% of the full set was active somewhere. Calls follow the shape of the dose curve; as a rule, active = well fitted curve in the direction sought with a large enough effect; inconclusive = small, poorly fitted or top-dose-only effect, or another doubt; inactive = no such curve, though single readings can be large; an effect the other way counts as inactive or inconclusive.

SMILES	KB-3-1 cytotox	HT1080 IDH1KD tx	TDP1 cell CPT	KB-V1 cytotox	HT1080-NT tox	DT40 TDP1 no CPT
O=C(NC1CCCCC1)C(c1ccc(F)cc1)N(Cc1ccco1)C(=O)c1ccccn1 (stereo not given)	-	-	0.82µM	-	-	-
CCN(CC(=O)Nc1c(F)cccc1F)C(=O)CNC(=O)c1ccc(C)s1	-	-	-	-	-	-
Cc1c(C(=O)NCCN2CCC(c3ccccc3)CC2)cnn1-c1nccc(-c2cccs2)n1	.	.	-[9.04 µM]	.	.	?
Cc1cccc(C)c1-n1nnnc1C1(C)CCC(=O)N1CCc1ccc(O)cc1 (stereo not given)	-	-	?	-	-	?
O=C(NN=Cc1c(O)ccc2ccccc12)c1ccncc1	-	?	4.6µM	0.46µM	?	3.7µM
CC(SCC(=O)NC12CC3CC(CC(C3)C1)C2)C(=O)O (stereo not given)	-	-	-	-	-	-
[O-][n+]1ccc(C(O)c2ccccc2)cc1 (stereo not given)	-	-	-	-	-	-
CC(C)Cc1nc(N2CCN(C(=O)c3ccco3)CC2)c(C#N)c2c1CCCC2	-	?	23.1µM	-	?	?
CC(=O)c1c(C)oc2ccc(N(C(=O)Oc3ccccc3)S(=O)(=O)c3ccc(Br)cc3)cc12	-	.	-	-	.	-
COc1ccccc1NS(=O)(=O)c1cc(C(=O)NCc2ccco2)ccc1C	-	-	-	?	-	-
CCCN(CC(=O)Nc1ccccc1C)C(=O)C1CC(=O)N(c2ccc(CC)cc2)C1 (stereo not given)	-	-	-	-	-[9.24 µM]	-
COc1ccc2[nH]c3c(=O)n(CCCC(=O)NC4CCC(C)CC4)c(=S)[nH]c3c2c1 (stereo not given)	-	-	-	?	-	-
O=C(Nc1ncc([N+](=O)[O-])s1)c1cccs1	?	21µM	18µM	16µM	23µM	10µM
O=C(N[C@@H]1CCC(=O)N(CC[C@H](Sc2ccc(Br)cc2)c2ccccc2)CC1)OCc1ccccc1	?	-	25.9µM	?	-	18.4µM
CN(C)c1ccc(-c2nc3cnccn3c2Nc2ccc3c(c2)OCCO3)cc1	-	-	-	-	-	-
O=c1[nH]c(Nc2ccccc2)cc2cc(Br)ccc12	-	-	?	?	-	18.4µM
Cc1nc2nc(SCC(=O)NCc3ccccc3Cl)nn2c(C)c1Cc1ccccc1	-	.	?	-	.	?
CCOc1cc(C=O)cc(Br)c1OCC(N)=O	-	-	5.8µM	-	-	5.2µM
OCCNc1ncnc2c1ncn2[C@H]1CN(Cc2ccc3c(c2)OCO3)C[C@@H](CO)O1	-	-	-	-	-	-
Clc1cccc(-n2ncc3c(NC4CCCCCC4)ncnc32)c1	-	.	20.6µM	-	.	?
O=C(Nc1nccs1)C1CCN(S(=O)(=O)c2c(Cl)cccc2Cl)CC1	-	-	-	?	-	?
COc1cc(NC(=O)c2cc(-c3ccc4c(c3)OCO4)on2)cc(OC)c1OC	-	5.8µM	?	?	8.2µM	?
COc1cc(NC(=O)c2ccccn2)cc(OC)c1OC	-	-	16µM	-	-	?
COc1ccc(NC(=O)c2nc(SC)ncc2Cl)cc1	-	-	-	-	-	-
CCC(=O)Nc1ccc(C(=O)CSc2nnc(-c3ccccc3F)n2C2CC2)cc1	-	-	?	-	-	?
SMILES	KB-3-1 cytotox	HT1080 IDH1KD tx	TDP1 cell CPT	KB-V1 cytotox	HT1080-NT tox	DT40 TDP1 no CPT
CCOc1ccc(CCNC(=O)CN2C(=O)c3cccnc3Oc3ccc(C)cc32)cc1OCC	-	-	21µM	-	-	?
COc1ccc(/C=C2\SC(=S)N(CCCC(=O)Nc3ccccn3)C2=O)cc1OC	-	-	?	?	-	29µM
CCCS(=O)(=O)c1c(S(=O)(=O)CCC)c2c(N)cccn2c1C(=O)c1ccc(Br)cc1	-	-	16µM	-	-	?
COc1ccc(CCNc2nc3c(-c4cccc(C)c4)nnn3c3ccccc23)cc1OC	-	.	-	-	.	-
CCCNC(=O)COC(=O)/C=C/c1cccc(F)c1	-	-	-	-	-	-
CC(C)CC1C(=O)N(Cc2cn(Cc3ccco3)nn2)CCS(=O)(=O)N1Cc1ccc(-c2cccc(N(C)C)c2)cc1 (stereo not given)	-	-	?	-	-	13µM
Cn1cc(C(=O)N/N=C/c2c(O)ccc3ccccc23)ccc1=O	?	?	5.2µM	-	?	3.7µM
C=CCc1ccc(OCC(O)CN2CCC(Cc3ccccc3)CC2)c(OC)c1 (stereo not given)	-	-[9.24 µM]	?	20.6µM	?	?
CC(C)CCNC(=O)C1CCC(Cn2c(=O)c3sccc3n(CC(=O)NC(C)C)c2=O)CC1 (stereo not given)	-	.	-	-	.	?
CC(=O)N1c2nc(C(C)C)nn2C2(CCCCC2)[C@@H]2CCCC[C@@H]21	-	.	4.1µM	-	.	1.8µM
OC[C@H]1O[C@@](CO)(O[C@H]2O[C@H](CO)[C@@H](O)[C@H](O)[C@H]2O)[C@@H](O)[C@@H]1O	.	.	-	.	.	-
CN(CCc1ccccc1)C(=O)c1ccc(NC(=O)Cc2cccc(NC(=O)C3CCN(C(=O)C4CCCCC4)CC3)c2)cc1	-	-	?	?	-	21µM
O=C1CCC(C(=O)OCc2ccccc2)N1 (stereo not given)	-	-	-	-	-	-
Cc1ccc(S(=O)(=O)Nc2ccccc2C=Nc2cccc(C)c2C)cc1	-	-	?	-	-	?
